High-throughput results (PubChem)
TDP1 inh – blocks human tyrosyl-DNA phosphodiesterase 1; Potency, µM (top dose mostly 130 µM), without a hit: at the highest dose activity change, negative = inhibition, most hits filed as inhibitors; Q9NUW8; 350,000 tested, 0.28% active; recombinant TDP1, AlphaScreen DNA substrate cleavage; also: nearly all actives have a fitted effect of over 40% in size
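Compounds were preincubated with Tdp1 (1 nM final) for 15 min at room temperature before substrate (15 nM final) started a 5 min reaction; beads (10 ug/ml final) were then added for 10 min before AlphaScreen detection.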
PLK1 PBD block – inhibitors of human PLK1 polo-box domain binding. P53350. Plk1 PBD binding of FITC phosphopeptide, fluorescence polarization. Potency, µM, for inactives: max response, negative = inhibition, actives largely listed as inhibitors. 360,000 tested, 2.8% active. AID 720504; also: series mostly up to about 57 µM; nearly all actives have a fitted effect of over 65% in size
DT40 TDP1 CPT – DT40-hTDP1 cell growth loss with CPT | chicken DT40 Tdp1-/-;hTDP1 cells + 20 nM CPT, ATP luminescence, 48 h | AID 686979 | 420,000 tested, 12% active | Potency, µM (highest dose often 46.2 µM), for the others: at the highest dose activity change, negative = growth inhibition, most hits filed as inhibitors; also: nearly all actives have a fitted effect of over 55% in size
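Chicken DT40 Tdp1-/- cells complemented with human TDP1, 400 cells/well, exposed to compounds plus 20 nM camptothecin for at least 48 h at 37 C; viability read as ATP content by CellTiter-Glo luminescence.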
VDR inhibitor – vitamin D3 receptor (human) inhibition; VDR-SRC2-3 peptide fluorescence polarization, 2 h; Potency, µM, for the others: max response, negative = inhibition, most hits filed as inhibitors; 400,000 tested, 0.93% active
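Reagent solutions, kept cold and dark, are dispensed first; compounds are then pinned in at 23 nl, plates briefly spun, and incubated 2 h at ambient temperature. Inhibition of VDR–SRC2-3 peptide binding is read by fluorescence polarization.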
DT40 TDP1 no CPT – qHTS for Inhibitors of human tyrosyl-DNA phosphodiesterase 1 (TDP1): qHTS in cells in absence of CPT; DT40 Tdp1-/- hTDP1 cells, no CPT, ATP luminescence, 48 h; Potency, µM (top dose mostly 46.2 µM), without a hit: at the top dose activity change, negative = growth inhibition, usual class: inhibitors; 420,000 tested, 15% active; AID 686978, 2013; also: nearly all actives have a fitted effect of over 55% in size
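No-CPT arm: Tdp1-/-;hTDP1 DT40 cells (400/well) plus compounds, incubated ≥48 hr at 37 °C. Readout CellTiter-Glo luminescence.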
KAT2A inh – GCN5L2 (KAT2A) acetyltransferase inhibition | 390,000 tested, 0.21% active | Potency, µM (highest dose often 58.9 µM), without a hit: at the highest dose activity change, negative = inhibition, usual class: inhibitors | Q92830 | GCN5L2 HAT assay, ThioGlo1 CoA-SH fluorescence
Target sequence (Q92830 whole entry, looked up): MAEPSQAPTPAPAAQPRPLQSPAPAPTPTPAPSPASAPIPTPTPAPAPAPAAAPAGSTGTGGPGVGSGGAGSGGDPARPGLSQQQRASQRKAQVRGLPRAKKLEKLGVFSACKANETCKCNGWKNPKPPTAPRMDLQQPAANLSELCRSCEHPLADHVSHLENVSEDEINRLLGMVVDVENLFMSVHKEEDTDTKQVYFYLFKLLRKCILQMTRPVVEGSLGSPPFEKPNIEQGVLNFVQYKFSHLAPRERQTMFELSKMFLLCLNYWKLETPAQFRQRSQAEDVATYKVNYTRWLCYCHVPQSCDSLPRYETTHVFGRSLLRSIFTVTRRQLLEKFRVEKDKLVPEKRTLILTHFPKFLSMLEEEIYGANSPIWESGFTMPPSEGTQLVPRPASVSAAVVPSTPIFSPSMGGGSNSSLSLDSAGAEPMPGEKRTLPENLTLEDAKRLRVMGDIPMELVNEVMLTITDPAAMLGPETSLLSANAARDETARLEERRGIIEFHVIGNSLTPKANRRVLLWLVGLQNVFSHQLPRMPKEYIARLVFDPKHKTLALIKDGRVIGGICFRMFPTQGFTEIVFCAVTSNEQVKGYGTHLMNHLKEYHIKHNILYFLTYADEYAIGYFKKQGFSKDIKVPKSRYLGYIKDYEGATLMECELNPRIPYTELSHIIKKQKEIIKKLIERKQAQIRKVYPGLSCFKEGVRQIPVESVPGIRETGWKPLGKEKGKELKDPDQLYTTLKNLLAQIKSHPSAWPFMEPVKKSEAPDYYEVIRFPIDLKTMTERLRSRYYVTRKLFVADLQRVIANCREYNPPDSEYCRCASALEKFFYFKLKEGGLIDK
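Titration-based screen in which CoA formation is detected via maleimide probe ThioGlo1 (50uM) turning fluorescent on thiol reaction; substrates H3(1-25) 75uM and acetyl-CoA 70uM, GCN5L2 20nM, 20 min incubation at room temperature.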
* = called active by the depositor; ? = inconclusive; / = not tested or not shown; [ ] = dose if it differs, or a comment. Only some compounds are listed: those with a hit (about 18% of all), similar ones and a draw of the others. Calls follow the shape of the dose curve; as a rule, active = well fitted curve in the direction sought with a large enough effect; inconclusive = small, poorly fitted or top-dose-only effect, or another doubt; inactive = no such curve, though single readings can be large; an effect the other way counts as inactive or inconclusive. % is scaled to controls: 0 for no effect and ±100 for the full control effect; potency is read from the fitted curve at half-maximal effect.

SMILES	TDP1 inh	PLK1 PBD block	DT40 TDP1 CPT	VDR inhibitor	DT40 TDP1 no CPT	KAT2A inh
O=C(NC1CCCCC1)C(c1cccc2ccccc12)n1c(=O)c(-c2ccco2)nc2ccccc21 (stereo not given)	/	?	16µM*	/	23µM*	/
O=C(c1cnc2n(c1=O)CCS2)N1CCN(C(c2ccccc2)c2ccc(Cl)cc2)CC1 (stereo not given)	5%	-5%	12µM*	-4%	21µM*	-7%
C/C(=N/Nc1cc(-c2ccccc2)nc(-c2ccccc2)n1)c1ccc(O)cc1	-6%	0%	16µM*	-14%	13µM*	-12%
CS(=O)(=O)N1CCN(c2ccc(NC(=O)c3ccc([N+](=O)[O-])o3)cc2)CC1	0%	-2%	2.6µM*	11%	7.3µM*	-6%
O=C1CCCC2=C1C(c1ccc3c(c1)OCO3)c1c([nH]n(-c3ccccc3)c1=O)N2 (stereo not given)	9%	-13%	-20%	2%	13µM*	-3%
CC(=O)c1ccc(C(=O)N2CCc3c([nH]c4ccccc34)C2c2ccccn2)s1 (stereo not given)	0%	-8%	?	-5%	21µM*	?
O=C(NCc1ccccc1)C1CCCC1	/	/	/	/	/	2%
CCCCC1=CC2=C(c3ccco3)C(=O)C(C)(OC(=O)c3ccc(OC)cc3)C(=O)C2=CN1CC1CC1 (stereo not given)	7%[12.3 µM]	-19%	8.2µM*	-11%	18µM*	1%
O=[N+]([O-])c1ccccc1S(=O)(=O)NCc1ccccn1	/	/	-12%	/	12%	/
Cc1nc2cc(C(F)(F)F)ccc2n1CCNc1nc(-c2ccc([N+](=O)[O-])c(Cl)c2)cs1	/	5%	?	4%	21µM*	-4%
CC1=NN(c2ccccc2)C(=O)/C1=C\c1cc(C)n(-c2ccccc2)c1C	3%	4%	?	7%	23µM*	5%
CCCCCN(C(=O)CCC(=O)OCc1cccc(Br)c1)c1c(N)n(CCCC)c(=O)[nH]c1=O	/	1%	?	9%	15µM*	6%
O=C(Nc1cc(C(F)(F)F)cc(C(F)(F)F)c1)[C@H]1O[C@@H](n2ccc(=O)[nH]c2=O)[C@H](O)[C@@H]1O	/	3%	-28%	/	-28%	/
COc1ccc(C2/C=C\CN(Cc3ccccc3)C(C)C(=O)N2Cc2ccc(F)cc2)cc1 (stereo not given)	5%	/	/	-10%	/	/
C#CCOCCOCCOCCNc1nc(N2CCN(C(=O)CCCCCCCCCCNC(=O)[C@H]([C@@H](C)CC)n3cc(CCCCCN)nn3)CC2)nc(N2CCN(C(=O)CCCCCCCCCCNC(=O)[C@@H]([C@H](C)O)n3cc(C)nn3)CC2)n1	7%	-22%	16µM*	34%	?	-8%
O=C(Nc1ccccc1)Nc1cnccn1	5%	-8%	-8%	12%	16%	-1%
COc1cc2c3c(c1)C(C)CC(C)(C)N3C(=O)C2=O (stereo not given)	2%	-18%	2.6µM*	-26%	5.2µM*	-1%
CC(=O)c1ccc(C2CC34CNS(=O)(=O)C3CC2O4)cc1 (stereo not given)	-14%	/	/	3%	/	/
CCCNC(=O)c1ccc2nc(CCc3ccccc3)oc2c1	3%	/	?	-1%	?	-3%
O=C(C=Cc1cccs1)c1ccc(Cl)s1	/	-12%	-5%	40µM*	?	/
COC(=O)Cc1coc2cc(OC)ccc12	-3%	-5%	-28%	-18%	0%	?
CCCC[C@@H]1CCCO[C@@](C(=O)NCc2ccccn2)(C(F)(F)F)C1	11%	?	18µM*	-12%	?	/
c1ccc(-c2ccccc2OCCN2CCCC2)cc1	5%	-10%	7%	-21%	-11%	-20%
CC1(c2ccc(Cl)cc2)NC(=O)N(CN2CCOCC2)C1=O (stereo not given)	-2%	0%	0%	-2%	-12%	-1%
CSc1ccc(C(=O)N2CCC(CCC(=O)NC3CC3)CC2)cc1	2%	3%	-3%	-9%	19%	-14%
SMILES	TDP1 inh	PLK1 PBD block	DT40 TDP1 CPT	VDR inhibitor	DT40 TDP1 no CPT	KAT2A inh
Cc1oc(-c2ccc(Cl)cc2)nc1CN1CCCC(C(=O)NCc2ccc(Cl)cc2)C1 (stereo not given)	2%	/	?	-25%	?	-1%
Cc1cc(S(=O)(=O)c2ccc(Cl)cc2)nc(S(=O)(=O)c2ccc(Cl)cc2)c1C#N	/	2.7µM*	0.65µM*	/	0.65µM*	/
COc1ccc(-c2noc(N3CCC(C(=O)NCc4ccc(F)cc4)CC3)n2)cc1	/	0%	-28%	-12%	?	22%
CCN1CCN(C(c2cccc(Cl)c2)c2c(O)cc(C)n(CCOC)c2=O)CC1 (stereo not given)	-5%	/	5%	-15%	-9%	-9%
O=C(O)CCCn1cc(NC(=O)COc2ccccc2)cn1	2%	-14%	-8%	2%	20%	1%
CN(C)c1ccc(NC(=O)CSC2=Nc3ccccc3C3=NC(CC(=O)NCc4ccc5c(c4)OCO5)C(=O)N23)cc1 (stereo not given)	9%	/	?	-1%	?	?
COc1ccc(NC(=O)COC(C)=O)cc1Cl	0%	27µM*	?	-6%	12%	-5%
CCOC(=O)C1CCN(C(=O)c2ccc3c(=O)n4nc(Nc5cc(C)ccc5C)sc4nc3c2)CC1	7%	-16%	9.2µM*	29%	18µM*	-23%
Cc1ccc(-c2nnn(CC(=O)N(Cc3ccco3)C(C(=O)NC3CCCC3)c3cccs3)n2)o1 (stereo not given)	5%	-5%	?	-7%	?	-2%
O=C(CSC1=Nc2ccccc2N=C(c2ccc(F)cc2)C1)NCc1ccccc1	2%	/	?	-12%	18µM*	-11%
Fc1ccc(Br)cc1C1C=C(c2ccc(Br)cc2)Nc2nnnn21 (stereo not given)	9%	/	?	2%	23µM*	-7%
CCOC(=O)c1ccc(NC(=O)CCc2nnc3ccc(N4CCCC4)nn23)cc1	1%	-9%	26µM*	-9%	?	-6%
CCCCN(C(=O)c1cccc(S(=O)(=O)N2CCCCC2)c1)C1CCS(=O)(=O)C1 (stereo not given)	-8%	3%	7%	-7%	1%	-3%
O=C(NCc1ccccc1)C12CN(Cc3ccccc3)CC1C(c1cccc([N+](=O)[O-])c1)=NO2 (stereo not given)	4%	1%	?	-9%	23µM*	-12%
CCN(CC)c1ccc(/C=C/c2cc(Cl)nc3ccccc23)cc1	/	/	?	/	16µM*	/
O=c1c2cn[nH]c2nc(SCc2c(F)cccc2F)n1-c1ccc(Cl)cc1	8%	2%	?	-16%	?	-15%
